Calls of active or inactive are those of the source.

Test [1] can be described thus: A549 cell viability effects, profiling panel, calcein-AM fluorescence, 48 h, basal (AID 1162). The following applies: higher = more signal.
Test [2] in a line: adipocyte viability effects, profiling panel, cell-based, 3T3-L1 adipocytes, calcein-AM fluorescence, 48 h, basal (AID 1163). The settings on record: 3T3-L1 adipocytes viability, higher = more signal.
The nature of test [3]: HepG2 cell viability effects, profiling panel, calcein-AM fluorescence, 48 h, basal (AID 1164). The following applies: higher = more signal.
Test [4] can be described thus: MM1S cell viability effects, profiling panel, calcein-AM fluorescence, 48 h, basal (AID 1165).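 Note: viability of MM1S multiple myeloma cells under basal unstimulated conditions.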 The following applies: higher = more signal.
The nature of test [5]: basal RPMI8226 viability, no added stimulus, profiling panel, cell-based, calcein-AM fluorescence, 48 h, PK04 Diversity Set (AID 1166).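 Note: cells grown under basal conditions without added stimulus.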 The settings on record: RPMI8226 myeloma viability, higher = more signal.
A short description of test [6]: basal HepG2 mitochondrial membrane potential changes, profiling panel, cell-based, JC-1 fluorescence, 24 h, 100 nL compound (AID 1167). The following applies: higher = more signal.
The nature of test [7]: basal 3T3-L1 adipocyte mitochondrial potential changes, profiling panel, cell-based, JC-1 fluorescence, 3T3-L1 adipocytes, 24 h, 100 nL compound (AID 1168). The following applies: JC-1 mitochondrial fluorescence, higher = more signal, called active from +8 up or from −8 down.
The nature of test [8]: basal RPMI8226 mitochondrial membrane potential changes, profiling panel, cell-based, JC-1 fluorescence, 24 h, 100 nL compound (AID 1169). The settings on record: RPMI8226 myeloma, JC-1 mitochondrial potential fluorescence, higher = more signal.
The nature of test [9]: basal MM1S mitochondrial membrane potential changes, profiling panel, cell-based, JC-1 fluorescence, 24 h, 100 nL compound (AID 1170). The following applies: higher = more signal.
Test [10] in a line: A549 lung cancer cell viability effects, profiling panel, resazurin fluorescence, 24 h, PK04 Diversity Set (AID 1171). The settings on record: higher = more signal, called active from +8 up or from −8 down. On the technique in general: The colour change of resazurin is a common sign of viable cells or microbes.
Note: test concentration not given here.

As for `C[C@@H]1C=CCC(=O)OC[C@H](C)C(=O)OC[C@H]2O[C@H]1C=C[C@H]2O`, the z-score in test [1] is 0.145; in test [2], -0.261; in [3] it was -0.139; in test [4] it was -1.42; in test [5], -0.595; in test [6], 0.482. In addition, the z-score in [7] is 0.36 (inactive); in test [8], -0.103; in [9], -0.314; in test [10], 0.172 (inactive).

As for `C[C@@H]1C=CCC(=O)OC[C@H](C)C(=O)N2CCC[C@H]2C(=O)OC1`, the z-score in test [1] is -0.581; in test [2], 0.0764; in test [3], -0.492; in test [4] it was 0.13; in [5], -0.665; in [6], -0.248. Further, the z-score in [7] was -1.27 (inactive); in [8] it was 0.363; in test [9] it was -0.583; in test [10] it was -0.0059 (inactive).

With `CO[C@@H]1COC(=O)CC=C[C@@H](C)COC(=O)[C@H](COCc2ccccc2)NC(=O)CC=C[C@H]1C`, the z-score was 0.248 in test [1]; 0.268 in [2]; 0.351 in test [3]; -0.987 in test [4]; -0.382 in test [5]; 0.575 in test [6]. Besides, the z-score in test [7] was -0.407 (inactive); in [8] it was -0.873; in test [9] it was 1.61; in [10], -0.653 (inactive).

In the case of `COC(=O)CC1OC1[C@H](C)[C@@H](OC)C(C)C` (stereo not given in full), the z-score in test [1] is 0.285; in test [2] it was 0.0498; in test [3], 1.66; in test [4], -3.45; in test [5] it was 0.045; in test [6] it was 1.74. Besides, the z-score in test [7] is 0.269 (inactive); in [8], 0.666; in test [9], -0.796; in test [10] it was -0.292 (inactive).

Regarding `Cn1c(=O)n2n(c1=O)[C@H]1[C@H](O)[C@@H]3O[C@@H]3C(=NOC[C@@H](O)COCc3ccco3)[C@H]1CC2`, the z-score in [1] was 0.981; in test [2] it was 0.323; in [3] it was 1.41; in test [4], 0.287; in test [5], 0.588; in [6], 1.41. Moreover, the z-score was -0.439 (inactive) in [7], -0.402 in [8], -0.397 in test [9] and -0.195 (inactive) in [10].

With `COCCOC(=O)N1C(=O)[C@@]2(c3ccccc31)[C@H](C(N)=O)[C@H]1C(=O)O[C@H](c3ccccc3)[C@H](c3ccccc3)N1[C@@H]2c1ccccc1OCCO`, the z-score was -0.421 in test [1]; 1.59 in [2]; -1.42 in test [3]; -3.2 in [4]; -4.53 in test [5]; -0.728 in test [6]. In addition, the z-score is 0.633 (inactive) in test [7], -1.1 in test [8], -0.0748 in test [9] and -1.54 (inactive) in test [10].

For the compound `Cc1ccc(S(=O)(=O)N[C@@H]2COC(=O)[C@H](C)COC(=O)CC=C[C@H]2C)cc1`, the z-score in test [1] was 0.449; in [2] it was 0.518; in test [3] it was 0.53; in test [4], 0.228; in test [5], 0.274; in test [6], 0.539. For the same compound, the z-score is -0.0933 (inactive) in test [7], 1.06 in test [8], 0.34 in test [9] and 0.317 (inactive) in test [10].

As for `CC(C)=CCCC(C)=CCON=C1[C@H]2CCn3c(=O)n(C)c(=O)n3[C@H]2[C@H](O)[C@@H]2O[C@H]12`, the z-score in test [1] is 0.717; in [2], -0.326; in [3], 1.11; in test [4] it was 0.114; in test [5] it was -0.183; in test [6] it was 0.46. Also, the z-score in test [7] is -0.14 (inactive); in test [8] it was -0.2; in [9], -0.731; in [10] it was -0.83 (inactive).

Regarding `O=C1c2ccccc2[C@@]2(Cc3ccccc3N(C3CC3)C2=O)[C@H](c2ccc(CO)cc2)N1Cc1ccccc1C(F)(F)F`, the z-score was 0.238 in [1]; 0.4 in test [2]; -0.772 in test [3]; 0.306 in test [4]; -0.522 in [5]; 1.13 in test [6]. Besides, the z-score in test [7] was -0.474 (inactive); in [8] it was 0.84; in [9], -1.56; in test [10] it was 0.164 (inactive).

Consider `CCOC(=O)C1=CC[C@H]2C(=O)N(CC)C(=O)[C@@H]12`, for which the z-score in test [1] is -0.148; in [2], 0.0888; in [3], -0.622; in [4], -0.0999; in [5], 0.0317; in [6], -0.342. Moreover, the z-score in [7] is -0.362 (inactive); in test [8], 0.0877; in test [9], -0.517; in [10], 1.17 (inactive).

In the case of `CCc1cc2c(nc1CC)CCN(CCC(C)=NOC[C@@H](O)COCc1ccco1)C2`, the z-score in [1] was 0.902; in test [2] it was 0.592; in test [3], 0.526; in [4], -0.548; in test [5], -0.862; in test [6] it was 1.44. The z-score was -0.901 (inactive) in test [7], -0.824 in test [8], 0.581 in test [9] and -0.527 (inactive) in test [10].

Take `C=C(CCCC)C(=O)CC[C@@H](OC(C)=O)c1cccc(OCCO)c1`: the z-score was -0.985 in test [1]; -1.33 in [2]; -2.45 in [3]; -2.53 in test [4]; -2.28 in test [5]; -0.974 in test [6]. The z-score in [7] was -0.673 (inactive); in [8] it was 0.452; in test [9], -0.238; in test [10], -0.713 (inactive).

In the case of `COC(=O)[C@H](C)NC(=O)CCC1CC(OC(=O)NCCc2ccc(F)cc2)CC2(CCCC(COC(=O)NCCc3ccc(Cl)cc3)O2)O1` (stereo not given in full), the z-score was 0.98 in test [1]; -0.154 in [2]; 0.649 in test [3]; -1.14 in [4]; -0.227 in [5]; 0.341 in test [6]. Besides, the z-score in [7] is 0.313 (inactive); in test [8], 0.437; in [9], -0.324; in test [10], 0.544 (inactive).

As to `CCOC(=O)[C@H](CC(C)C)NC(=O)CCC1CC(OC(=O)NCCc2ccc(F)cc2)CC2(CCCC(COC(=O)NCc3ccccc3)O2)O1` (stereo not given in full), the z-score in test [1] is -0.138; in test [2], 0.0596; in [3], -3.35; in test [4], -3.45; in [5], -3.81; in [6], -2.07. In addition, the z-score was 0.154 (inactive) in test [7], -0.165 in test [8], -1.45 in [9] and 0.29 (inactive) in [10].

(Values after PubChem BioAssay.)
